# Experimental data taken from PubChem BioAssay (NCATS).
# Records with an inconclusive call do not appear. The source made the active and inactive calls. Unless noted, calls come from the whole dose curve; as a rule, active = well fitted curve in the direction sought with a large enough effect; inconclusive = small, poorly fitted or top-dose-only effect, or another doubt; inactive = no such curve, though single readings can be large; an effect the other way counts as inactive or inconclusive.
# Tests used:
# [1] = S16 Schwann cell viability assay (CellTiter-Glo assay) (AID 624031); details: S16 rat Schwann cells viability, 24 h; series mostly up to 25.7 µM; note: nearly all actives have a fitted effect of over 70% in size; note: potency is the fitted concentration of half-maximal effect
# In short: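 Native S16 rat Schwann cells in DMEM/10% FBS without phenol red were incubated overnight, then exposed to compounds for 24 h at 37 °C/5% CO2. Viability was read as ATP luminescence (CellTiter-Glo), normalized to no-cell wells and DMSO (0%).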
# CP211 = assay: qHTS profiling for inhibitors of Plasmodium falciparum proliferation (AID 504749); note: nearly all actives have a fitted effect of over 60% in size; note: potency is the fitted concentration of half-maximal effect; details: P. falciparum in erythrocytes, SYBR Green DNA, 72 h; series mostly up to 12.8 µM
# In short: (§1)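 SYBR Green fluorescence of parasite DNA, read after lysis and overnight dark incubation, measured growth over 72 h in erythrocyte culture at 0.3% parasitemia and 2.5% hematocrit. Data normalised to DMSO and 0.29 uM artemisinin, with plate-drift correction.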
# CP256 = assay: as above; details: P. falciparum in erythrocytes, SYBR Green DNA, 72 h; series mostly up to 12.8 µM
# In short: as §1
# CP262 = assay: as above; details: P. falciparum in erythrocytes, SYBR Green DNA, 72 h; series mostly up to 12.8 µM
# In short: as §1
# CP297 = assay: as above; details: P. falciparum in erythrocytes, SYBR Green DNA, 72 h; series mostly up to 12.8 µM
# In short: as §1
# DIV17 = assay: as above; details: P. falciparum in erythrocytes, SYBR Green DNA, 72 h; series mostly up to 12.8 µM
# In short: as §1
# FAB9 = assay: as above; details: P. falciparum in erythrocytes, SYBR Green DNA, 72 h; series mostly up to 12.8 µM
# In short: as §1
# ICS = assay: as above; details: P. falciparum in erythrocytes, SYBR Green DNA, 72 h; series mostly up to 12.8 µM
# In short: as §1
# JCK = assay: as above; details: P. falciparum in erythrocytes, SYBR Green DNA, 72 h; series mostly up to 12.8 µM
# In short: as §1
# PC15 = assay: as above; details: P. falciparum in erythrocytes, SYBR Green DNA, 72 h; series mostly up to 12.8 µM
# In short: as §1
# W2 = assay: as above; details: P. falciparum in erythrocytes, SYBR Green DNA, 72 h; series mostly up to 12.8 µM
# In short: as §1
# [2] = molecular target: Rap guanine nucleotide exchange factor 3 (Homo sapiens) (UniProt O95398); assay: Counterscreen qHTS for agonist of cAMP-regulated guanine nucleotide exchange factor 3 (EPAC1) (AID 1645889); details: EPAC1 Rap1B-BODIPY-GDP exchange, fluorescence; series mostly up to 30.8 µM; note: nearly all actives have a fitted effect of over 40% in size
# In short: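 Rap1B-BODIPY-GDP 250 nM + GDP 50 uM; cpds 7-pt, final 9.74 nM–152 uM (activator mode) or from 7.32 nM upwards (inhibitor mode); RT; FI 480/540 nm at 5 and 30 min, then ± cAMP, reread.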
# [3] = NCATS anti-infectives library activity on the primary C. elegans qHTS viability assay (AID 1745855; calls by dose curve; note: potency is the fitted concentration of half-maximal effect); details: C. elegans worm area imaging, day 7
# In short: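 GFP read-out by 488 nm laser cytometry at day 0, 3 and 7, gated on object perimeter, area and peak intensity, scored viability of PE254-GFP-FLuc worms exposed to compound in S medium with bacterial capsules at 21 °C.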
# [4] = qHTS profiling for inhibitors of Plasmodium falciparum proliferation (AID 504749); note: nearly all actives have a fitted effect of over 60% in size; note: potency is the fitted concentration of half-maximal effect; details: P. falciparum in erythrocytes, SYBR Green DNA, 72 h
# In short: as §1
# AS120 = assay: as above; details: P. falciparum in erythrocytes, SYBR Green DNA, 72 h; series mostly up to 28.7 µM
# In short: as §1
# CP191 = assay: as above; details: P. falciparum in erythrocytes, SYBR Green DNA, 72 h; series mostly up to 12.8 µM
# In short: as §1
# CP192 = assay: as above; details: P. falciparum in erythrocytes, SYBR Green DNA, 72 h; series mostly up to 28.7 µM
# In short: as §1
# CP203 = assay: as above; details: P. falciparum in erythrocytes, SYBR Green DNA, 72 h; series mostly up to 12.8 µM
# In short: as §1
# CP247 = assay: as above; details: P. falciparum in erythrocytes, SYBR Green DNA, 72 h; series mostly up to 12.8 µM
# In short: as §1
# CP291 = assay: as above; details: P. falciparum in erythrocytes, SYBR Green DNA, 72 h; series mostly up to 12.8 µM
# In short: as §1
smiles,measurement,setting,value
COc1cc(/C=C/C(=O)/C=C(O)/C=C/c2ccc(O)c(OC)c2)ccc1O,Potency,[1],inactive
same,Potency,CP211,inactive
same,Potency,CP256,inactive
same,Potency,CP262,inactive
same,Potency,CP297,15.1 µM (active)
same,Potency,DIV17,12 µM (active)
same,Potency,FAB9,inactive
same,Potency,ICS,10 µM (active)
same,Potency,JCK,inactive
same,Potency,PC15,inactive
same,Potency,W2,15.1 µM (active)
COc1ccc(-c2cc(=O)c3c(OC)c(OC)c(OC)c(OC)c3o2)cc1,outcome,[2],inactive
Cc1cc(/C=C\c2ccc3cc(N(C)C)ccc3[n+]2C)c(C)n1-c1ccccc1,Potency,[1],15.5 µM (active)
same,Potency,[3],29 µM (active)
same,Potency,[4]; parasite line A,1.58 µM (active)
same,Potency,[4]; parasite line B,1.58 µM (active)
same,Potency,AS120,3.16 µM (active)
same,Potency,CP191,1.41 µM (active)
same,Potency,CP192,2.03 µM (active)
same,Potency,CP203,2.28 µM (active)
same,Potency,CP211,1.81 µM (active)
same,Potency,CP247,3.55 µM (active)
same,Potency,CP256,1.58 µM (active)
same,Potency,CP291,3.61 µM (active)
same,Potency,CP297,2.28 µM (active)
same,Potency,DIV17,3.61 µM (active)
same,Potency,FAB9,2 µM (active)
same,Potency,ICS,0.562 µM (active)
same,Potency,JCK,3.16 µM (active)
same,Potency,PC15,3.55 µM (active)
same,Potency,W2,0.128 µM (active)
